These results are taken from ChEMBL document CHEMBL1961873, “Compounds: GSK PKIS; Assays: Nanosyn kinase panel” (2012).

In general, inhibition refers to the relative decrease from the control value, in per cent.

Test [1] has as its target T1, Mitogen-activated protein kinase 12 (Homo sapiens) (UniProt P53778).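 Note: values are averaged p38gamma kinase inhibition readings, compounds tested at 1 µM.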
T1 sequence (whole entry): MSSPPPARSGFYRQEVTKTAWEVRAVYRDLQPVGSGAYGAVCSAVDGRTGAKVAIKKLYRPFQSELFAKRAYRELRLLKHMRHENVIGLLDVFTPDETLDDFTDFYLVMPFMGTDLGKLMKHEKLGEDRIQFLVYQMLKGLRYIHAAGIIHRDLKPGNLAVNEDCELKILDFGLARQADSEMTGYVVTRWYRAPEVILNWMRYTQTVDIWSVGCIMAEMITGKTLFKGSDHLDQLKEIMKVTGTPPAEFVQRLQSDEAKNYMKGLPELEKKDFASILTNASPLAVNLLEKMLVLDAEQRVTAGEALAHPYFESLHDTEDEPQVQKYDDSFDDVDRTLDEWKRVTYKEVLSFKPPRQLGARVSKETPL
To be noted: at 1 µM.

Test [2] addresses SRSF protein kinase 1 (Homo sapiens) (UniProt Q96SB4). To be noted: at 0.1 µM.
For test [3] the target is unchanged. The following applies: at 1 µM.
In test [4] the target is Phosphatidylinositol 4,5-bisphosphate 3-kinase catalytic subunit alpha isoform (Homo sapiens) (UniProt P42336). The following applies: at 0.1 µM.
Sequence of Phosphatidylinositol 4,5-bisphosphate 3-kinase catalytic subunit alpha isoform (Homo sapiens) (P42336 whole entry, canonical isoform): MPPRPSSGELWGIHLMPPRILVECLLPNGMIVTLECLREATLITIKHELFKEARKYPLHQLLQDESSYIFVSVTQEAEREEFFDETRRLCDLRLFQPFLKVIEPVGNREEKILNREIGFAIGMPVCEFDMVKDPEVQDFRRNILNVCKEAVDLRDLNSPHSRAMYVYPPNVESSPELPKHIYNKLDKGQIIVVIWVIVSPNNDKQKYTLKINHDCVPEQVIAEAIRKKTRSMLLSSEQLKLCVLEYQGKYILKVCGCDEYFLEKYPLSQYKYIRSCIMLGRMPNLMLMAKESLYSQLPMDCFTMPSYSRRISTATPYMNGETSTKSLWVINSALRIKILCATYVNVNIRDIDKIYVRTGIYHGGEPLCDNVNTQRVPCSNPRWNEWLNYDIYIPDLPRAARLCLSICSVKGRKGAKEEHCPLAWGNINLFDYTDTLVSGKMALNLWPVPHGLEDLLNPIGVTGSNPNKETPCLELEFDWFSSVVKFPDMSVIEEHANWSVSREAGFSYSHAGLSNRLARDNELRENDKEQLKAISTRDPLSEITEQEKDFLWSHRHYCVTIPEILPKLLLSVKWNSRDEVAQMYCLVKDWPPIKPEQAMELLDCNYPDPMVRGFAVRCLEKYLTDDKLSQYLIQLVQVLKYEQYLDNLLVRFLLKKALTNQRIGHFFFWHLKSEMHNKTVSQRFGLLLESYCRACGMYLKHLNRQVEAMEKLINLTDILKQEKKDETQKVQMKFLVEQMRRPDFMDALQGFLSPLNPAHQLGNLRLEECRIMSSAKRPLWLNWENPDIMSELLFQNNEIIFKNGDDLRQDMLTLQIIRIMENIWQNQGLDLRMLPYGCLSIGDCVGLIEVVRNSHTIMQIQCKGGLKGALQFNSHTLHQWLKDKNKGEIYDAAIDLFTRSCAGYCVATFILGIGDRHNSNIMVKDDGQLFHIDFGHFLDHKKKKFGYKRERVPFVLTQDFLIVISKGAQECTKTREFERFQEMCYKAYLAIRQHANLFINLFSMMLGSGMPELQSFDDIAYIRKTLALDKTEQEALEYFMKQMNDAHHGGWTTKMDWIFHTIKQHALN
For test [5] the target is unchanged. To be noted: at 1 µM.
Test [6] addresses T2, Phosphatidylinositol 4,5-bisphosphate 3-kinase catalytic subunit delta isoform (Homo sapiens) (UniProt O00329).
T2 sequence (whole entry): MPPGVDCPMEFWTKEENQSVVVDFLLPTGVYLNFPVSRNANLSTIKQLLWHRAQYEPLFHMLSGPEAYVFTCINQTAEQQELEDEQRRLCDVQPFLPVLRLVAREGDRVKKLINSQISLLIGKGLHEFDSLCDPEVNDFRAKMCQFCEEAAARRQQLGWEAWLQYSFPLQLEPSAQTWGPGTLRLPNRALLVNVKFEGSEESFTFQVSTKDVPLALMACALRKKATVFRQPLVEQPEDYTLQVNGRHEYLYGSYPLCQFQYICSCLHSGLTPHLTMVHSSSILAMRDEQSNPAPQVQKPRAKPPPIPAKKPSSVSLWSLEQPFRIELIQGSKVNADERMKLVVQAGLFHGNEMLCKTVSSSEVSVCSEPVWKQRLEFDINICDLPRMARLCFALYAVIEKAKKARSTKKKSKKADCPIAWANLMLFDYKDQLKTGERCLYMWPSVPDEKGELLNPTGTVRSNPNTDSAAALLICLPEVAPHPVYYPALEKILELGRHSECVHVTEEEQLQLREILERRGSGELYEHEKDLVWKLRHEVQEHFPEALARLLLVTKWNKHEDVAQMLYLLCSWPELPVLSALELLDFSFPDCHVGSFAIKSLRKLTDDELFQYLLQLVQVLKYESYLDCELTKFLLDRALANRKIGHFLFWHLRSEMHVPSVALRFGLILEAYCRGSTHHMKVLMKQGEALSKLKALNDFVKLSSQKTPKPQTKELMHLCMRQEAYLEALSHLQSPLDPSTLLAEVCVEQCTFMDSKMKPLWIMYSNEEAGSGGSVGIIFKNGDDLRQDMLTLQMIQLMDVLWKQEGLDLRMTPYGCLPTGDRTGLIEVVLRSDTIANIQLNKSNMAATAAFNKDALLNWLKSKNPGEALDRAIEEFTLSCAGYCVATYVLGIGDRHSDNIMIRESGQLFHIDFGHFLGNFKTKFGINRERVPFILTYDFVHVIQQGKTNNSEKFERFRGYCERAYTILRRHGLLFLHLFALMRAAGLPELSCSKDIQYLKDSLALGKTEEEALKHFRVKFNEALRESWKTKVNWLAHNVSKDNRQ
The following applies: at 0.1 µM.

In test [7] the target is T2, Phosphatidylinositol 4,5-bisphosphate 3-kinase catalytic subunit delta isoform (Homo sapiens). To be noted: at 1 µM.
The target in test [8] is Phosphatidylinositol 4-kinase beta (Homo sapiens) (UniProt Q9UBF8). To be noted: at 0.1 µM.
Sequence of Phosphatidylinositol 4-kinase beta (Homo sapiens) (Q9UBF8 2-816 limits assumed): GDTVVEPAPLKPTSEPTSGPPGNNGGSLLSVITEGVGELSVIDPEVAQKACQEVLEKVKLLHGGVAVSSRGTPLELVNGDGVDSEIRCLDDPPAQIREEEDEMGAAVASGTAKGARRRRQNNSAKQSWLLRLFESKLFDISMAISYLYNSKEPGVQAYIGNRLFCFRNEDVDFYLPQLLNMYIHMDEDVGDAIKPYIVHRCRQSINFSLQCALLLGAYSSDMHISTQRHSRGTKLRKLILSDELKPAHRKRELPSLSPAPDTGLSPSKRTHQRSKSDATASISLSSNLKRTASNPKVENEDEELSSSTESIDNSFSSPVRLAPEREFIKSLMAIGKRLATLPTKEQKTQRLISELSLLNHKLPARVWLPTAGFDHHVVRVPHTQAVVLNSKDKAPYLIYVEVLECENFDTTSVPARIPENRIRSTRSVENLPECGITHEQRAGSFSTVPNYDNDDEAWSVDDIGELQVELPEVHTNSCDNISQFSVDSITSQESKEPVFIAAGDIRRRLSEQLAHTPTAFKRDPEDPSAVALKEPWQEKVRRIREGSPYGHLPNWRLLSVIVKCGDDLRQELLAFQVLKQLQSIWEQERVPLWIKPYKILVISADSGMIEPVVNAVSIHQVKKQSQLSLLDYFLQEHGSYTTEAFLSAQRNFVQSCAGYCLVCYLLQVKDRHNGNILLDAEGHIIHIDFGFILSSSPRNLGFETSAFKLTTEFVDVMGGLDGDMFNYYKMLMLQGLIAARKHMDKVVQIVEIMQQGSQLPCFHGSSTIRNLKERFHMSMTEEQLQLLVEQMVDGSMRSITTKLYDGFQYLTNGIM
Test [9] has the same target. To be noted: at 1 µM.
Test [10] concerns the target Sphingosine kinase 1 (Homo sapiens) (UniProt Q9NYA1). To be noted: at 0.1 µM.
Test [11] has the same target. The following applies: at 1 µM.
Test [12] concerns the target T3, Sphingosine kinase 2 (Homo sapiens) (UniProt Q9NRA0).
T3 sequence (whole entry): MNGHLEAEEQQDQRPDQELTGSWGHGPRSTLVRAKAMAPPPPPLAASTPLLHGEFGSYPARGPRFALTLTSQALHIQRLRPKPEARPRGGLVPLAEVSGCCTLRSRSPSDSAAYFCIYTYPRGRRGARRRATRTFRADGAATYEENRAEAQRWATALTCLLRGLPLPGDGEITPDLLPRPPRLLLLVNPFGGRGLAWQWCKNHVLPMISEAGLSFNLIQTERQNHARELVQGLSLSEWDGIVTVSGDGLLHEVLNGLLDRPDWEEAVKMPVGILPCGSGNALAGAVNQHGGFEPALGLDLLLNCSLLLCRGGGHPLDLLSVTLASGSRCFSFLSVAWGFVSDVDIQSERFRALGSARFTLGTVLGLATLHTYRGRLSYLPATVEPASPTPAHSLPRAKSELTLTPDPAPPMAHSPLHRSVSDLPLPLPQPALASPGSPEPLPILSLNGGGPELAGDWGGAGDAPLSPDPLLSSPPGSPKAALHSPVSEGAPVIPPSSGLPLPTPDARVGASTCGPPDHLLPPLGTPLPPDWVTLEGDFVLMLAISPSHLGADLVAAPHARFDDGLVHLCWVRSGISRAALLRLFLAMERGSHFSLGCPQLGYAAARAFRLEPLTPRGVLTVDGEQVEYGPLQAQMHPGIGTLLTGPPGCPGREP
To be noted: at 0.1 µM.

For test [13], the target named is T3, Sphingosine kinase 2 (Homo sapiens). To be noted: at 1 µM.
Test [14] addresses Casein kinase II subunit alpha (Homo sapiens) (UniProt P68400). To be noted: at 0.1 µM.
For test [15] the target is unchanged. To be noted: at 1 µM.
Test [16] concerns the target T4, Inhibitor of nuclear factor kappa-B kinase subunit alpha (Homo sapiens) (UniProt O15111).
T4 sequence (whole entry): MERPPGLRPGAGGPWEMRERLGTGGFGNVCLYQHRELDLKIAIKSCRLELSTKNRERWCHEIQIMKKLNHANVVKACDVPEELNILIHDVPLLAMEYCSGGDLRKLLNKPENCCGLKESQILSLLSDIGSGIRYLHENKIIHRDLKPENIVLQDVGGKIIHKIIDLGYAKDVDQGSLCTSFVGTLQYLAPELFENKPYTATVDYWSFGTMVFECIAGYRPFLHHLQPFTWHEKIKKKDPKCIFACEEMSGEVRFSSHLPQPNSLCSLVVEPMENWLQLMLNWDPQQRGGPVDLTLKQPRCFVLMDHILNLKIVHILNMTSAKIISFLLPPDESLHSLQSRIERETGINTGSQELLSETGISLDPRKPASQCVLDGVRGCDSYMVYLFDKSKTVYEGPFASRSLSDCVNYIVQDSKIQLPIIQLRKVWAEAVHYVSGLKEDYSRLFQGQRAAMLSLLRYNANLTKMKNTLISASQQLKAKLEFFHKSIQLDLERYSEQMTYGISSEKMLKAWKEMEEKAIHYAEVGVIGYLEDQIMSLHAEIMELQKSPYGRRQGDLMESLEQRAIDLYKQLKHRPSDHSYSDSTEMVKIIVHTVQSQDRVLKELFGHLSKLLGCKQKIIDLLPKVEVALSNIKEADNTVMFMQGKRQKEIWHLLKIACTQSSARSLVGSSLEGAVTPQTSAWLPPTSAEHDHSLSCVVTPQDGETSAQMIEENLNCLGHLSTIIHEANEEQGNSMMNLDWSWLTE
The following applies: at 0.1 µM.

For test [17], the target named is T4, Inhibitor of nuclear factor kappa-B kinase subunit alpha (Homo sapiens). To be noted: at 1 µM.
The target in test [18] is T5, Inhibitor of nuclear factor kappa-B kinase subunit beta (Homo sapiens) (UniProt O14920).
T5 sequence (whole entry): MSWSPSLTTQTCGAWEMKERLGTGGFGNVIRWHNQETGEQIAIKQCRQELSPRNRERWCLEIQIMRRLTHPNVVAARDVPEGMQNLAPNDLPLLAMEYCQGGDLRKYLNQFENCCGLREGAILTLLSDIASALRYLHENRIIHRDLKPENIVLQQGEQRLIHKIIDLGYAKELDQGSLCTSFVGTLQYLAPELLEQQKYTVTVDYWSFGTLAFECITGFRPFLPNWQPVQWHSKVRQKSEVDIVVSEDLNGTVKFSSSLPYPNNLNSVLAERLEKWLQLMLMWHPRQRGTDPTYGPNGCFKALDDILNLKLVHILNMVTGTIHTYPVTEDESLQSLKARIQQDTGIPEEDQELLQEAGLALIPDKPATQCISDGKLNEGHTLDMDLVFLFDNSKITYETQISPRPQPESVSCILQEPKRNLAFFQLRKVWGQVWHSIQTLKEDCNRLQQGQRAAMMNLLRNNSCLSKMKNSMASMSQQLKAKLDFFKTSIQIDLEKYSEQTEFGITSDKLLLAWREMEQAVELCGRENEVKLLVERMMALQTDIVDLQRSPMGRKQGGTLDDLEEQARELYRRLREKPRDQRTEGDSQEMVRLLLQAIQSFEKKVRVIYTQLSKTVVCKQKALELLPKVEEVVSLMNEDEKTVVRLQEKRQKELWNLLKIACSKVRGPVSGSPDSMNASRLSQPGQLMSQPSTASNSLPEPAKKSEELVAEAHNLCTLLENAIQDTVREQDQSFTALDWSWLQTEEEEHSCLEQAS
To be noted: at 0.1 µM.

For test [19], the target named is T5, Inhibitor of nuclear factor kappa-B kinase subunit beta (Homo sapiens). To be noted: at 1 µM.
Test [20] concerns the target T6, Inhibitor of nuclear factor kappa-B kinase subunit epsilon (Homo sapiens) (UniProt Q14164).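 Note: mean inhibition of IKKε reported, from the GSK PKIS dataset.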
T6 sequence (whole entry): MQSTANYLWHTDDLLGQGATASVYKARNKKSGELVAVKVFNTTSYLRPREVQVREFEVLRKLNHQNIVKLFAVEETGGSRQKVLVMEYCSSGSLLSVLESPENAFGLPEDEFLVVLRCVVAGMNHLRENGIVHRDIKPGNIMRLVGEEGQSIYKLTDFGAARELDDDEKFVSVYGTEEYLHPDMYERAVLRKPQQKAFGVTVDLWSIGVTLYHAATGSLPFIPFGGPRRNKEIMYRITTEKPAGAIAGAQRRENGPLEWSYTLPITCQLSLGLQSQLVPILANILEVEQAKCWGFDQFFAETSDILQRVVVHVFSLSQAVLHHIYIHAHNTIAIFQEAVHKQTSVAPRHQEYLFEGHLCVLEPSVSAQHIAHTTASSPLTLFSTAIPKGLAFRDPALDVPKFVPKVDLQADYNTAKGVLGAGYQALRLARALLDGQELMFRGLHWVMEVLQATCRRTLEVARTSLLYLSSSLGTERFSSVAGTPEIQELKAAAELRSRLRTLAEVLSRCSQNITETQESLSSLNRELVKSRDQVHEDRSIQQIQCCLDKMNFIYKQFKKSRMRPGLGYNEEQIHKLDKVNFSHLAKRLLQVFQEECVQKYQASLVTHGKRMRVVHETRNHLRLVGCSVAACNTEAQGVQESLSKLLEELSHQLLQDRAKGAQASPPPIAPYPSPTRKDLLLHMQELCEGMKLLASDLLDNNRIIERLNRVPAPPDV
The following applies: at 0.1 µM.

Sequence of SRSF protein kinase 1 (Homo sapiens) (Q96SB4 whole entry): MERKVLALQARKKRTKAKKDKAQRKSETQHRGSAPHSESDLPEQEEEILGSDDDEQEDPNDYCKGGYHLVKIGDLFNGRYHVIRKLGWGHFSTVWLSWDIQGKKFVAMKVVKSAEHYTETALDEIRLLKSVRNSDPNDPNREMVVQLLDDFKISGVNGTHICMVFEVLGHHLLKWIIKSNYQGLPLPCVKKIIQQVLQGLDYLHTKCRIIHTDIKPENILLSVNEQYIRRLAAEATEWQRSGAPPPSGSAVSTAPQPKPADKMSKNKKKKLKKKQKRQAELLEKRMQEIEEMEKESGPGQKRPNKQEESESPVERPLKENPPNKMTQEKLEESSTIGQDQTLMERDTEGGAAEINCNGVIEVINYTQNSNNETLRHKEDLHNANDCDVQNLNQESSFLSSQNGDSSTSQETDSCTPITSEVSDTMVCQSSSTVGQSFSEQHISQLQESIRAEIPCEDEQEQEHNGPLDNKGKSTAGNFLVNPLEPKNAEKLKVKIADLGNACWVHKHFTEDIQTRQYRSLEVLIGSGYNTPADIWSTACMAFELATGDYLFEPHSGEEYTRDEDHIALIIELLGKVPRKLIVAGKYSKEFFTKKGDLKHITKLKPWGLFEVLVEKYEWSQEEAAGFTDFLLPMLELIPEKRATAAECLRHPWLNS
Sequence of Sphingosine kinase 1 (Homo sapiens) (Q9NYA1 whole entry): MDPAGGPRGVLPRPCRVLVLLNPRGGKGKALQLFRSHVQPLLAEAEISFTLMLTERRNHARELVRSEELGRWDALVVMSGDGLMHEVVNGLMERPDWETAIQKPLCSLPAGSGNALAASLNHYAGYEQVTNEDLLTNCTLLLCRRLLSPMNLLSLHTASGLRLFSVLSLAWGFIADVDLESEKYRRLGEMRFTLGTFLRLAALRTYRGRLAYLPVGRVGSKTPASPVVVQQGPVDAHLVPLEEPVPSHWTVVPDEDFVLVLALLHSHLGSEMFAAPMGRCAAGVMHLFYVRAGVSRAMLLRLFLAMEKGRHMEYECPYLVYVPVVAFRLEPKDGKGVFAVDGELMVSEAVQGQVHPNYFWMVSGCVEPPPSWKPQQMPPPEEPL
Sequence of Casein kinase II subunit alpha (Homo sapiens) (P68400 whole entry, looked up): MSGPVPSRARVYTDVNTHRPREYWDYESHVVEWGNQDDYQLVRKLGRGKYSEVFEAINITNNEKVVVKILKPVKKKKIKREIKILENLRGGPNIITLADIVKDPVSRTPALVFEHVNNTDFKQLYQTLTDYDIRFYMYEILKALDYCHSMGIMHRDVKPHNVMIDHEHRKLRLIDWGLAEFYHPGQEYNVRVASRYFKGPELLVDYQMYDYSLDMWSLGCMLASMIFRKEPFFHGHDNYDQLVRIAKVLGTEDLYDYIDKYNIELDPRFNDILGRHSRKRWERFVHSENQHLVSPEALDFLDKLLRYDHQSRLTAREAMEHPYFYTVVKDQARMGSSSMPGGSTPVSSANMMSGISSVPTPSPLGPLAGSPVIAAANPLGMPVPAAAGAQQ

Consider `Nc1nccc(-c2c(-c3ccc(F)cc3)nn3cc(C(F)(F)F)ccc23)n1`, for which the inhibition was 1.01% in test [1]; -0.96% in test [2]; -1.1% in test [3]; 0.15% in [4]; 0.75% in test [5]; 0.55% in test [6]. For the same compound, the inhibition is 0.3% in test [7]; -4.79% in test [8]; -4.51% in test [9]; 4.09% in test [10]; 11.1% in test [11]; -0.68% in test [12]. The inhibition in test [13] is 0%; in test [14], 15.6%; in test [15], 2.55%; in test [16] it was -2.07%; in test [17], -2.01%; in test [18], 1.03%. For the same compound, the inhibition worked out at 0.86% in [19] and 1.65% in test [20].

For `COc1cc(/C=N/Nc2ncnc3c2cnn3C(C)C)ccc1O`, the inhibition in [1] was 1.85%; in [2], -0.73%; in test [3] it was 1.12%; in [4], 19%; in test [5], 70.5%; in test [6], 20.9%. Moreover, the inhibition in test [7] was 71.3%; in [8] it was -8.74%; in test [9], 26.5%; in test [10], 0.17%; in test [11] it was 7.48%; in test [12] it was -1.04%. Moreover, the inhibition in [13] was 1.89%; in [14] it was 2.91%; in test [15], 11.8%; in [16], -0.1%; in test [17], -0.51%; in test [18], 2.79%. The inhibition in test [19] is -2.39%; in test [20], 1.71%.

Take `Cc1ccc(Nc2ccnc(Nc3cccc(C(N)=O)c3)n2)cc1O`: the inhibition was 1.74% in test [1]; -1.01% in [2]; 1.41% in test [3]; 1.78% in test [4]; 3.39% in test [5]; 2.88% in test [6]. The inhibition in test [7] was 9.7%; in test [8] it was 3.13%; in test [9] it was 1.94%; in test [10] it was 0.79%; in [11], -3.44%; in [12], 0.84%. Also, the inhibition came to 0.08% in [13]; 4.12% in test [14]; 10.5% in test [15]; 4.77% in test [16]; 9.75% in [17]; 7.9% in test [18]. Besides, the results for the inhibition in test [19] and in test [20] were 26.8% and 11.4%, respectively.
